What all share (set-up): scale not given: direction of the effect not stated beside the values
Assay [1] deals with Protein translocase subunit SecA (Escherichia coli (strain K12)) (UniProt P10408). The assay can be described thus: Assay to Identify E. coli SecA ATPase Inhibitors. In kind it is functional. The following applies: 30 µM.
Assay [2] has as its target T1, Ubiquitin-activating enzyme e1, putative (Leishmania donovani (strain BPK282A1)) (UniProt E9BSI1).
T1 sequence (whole entry): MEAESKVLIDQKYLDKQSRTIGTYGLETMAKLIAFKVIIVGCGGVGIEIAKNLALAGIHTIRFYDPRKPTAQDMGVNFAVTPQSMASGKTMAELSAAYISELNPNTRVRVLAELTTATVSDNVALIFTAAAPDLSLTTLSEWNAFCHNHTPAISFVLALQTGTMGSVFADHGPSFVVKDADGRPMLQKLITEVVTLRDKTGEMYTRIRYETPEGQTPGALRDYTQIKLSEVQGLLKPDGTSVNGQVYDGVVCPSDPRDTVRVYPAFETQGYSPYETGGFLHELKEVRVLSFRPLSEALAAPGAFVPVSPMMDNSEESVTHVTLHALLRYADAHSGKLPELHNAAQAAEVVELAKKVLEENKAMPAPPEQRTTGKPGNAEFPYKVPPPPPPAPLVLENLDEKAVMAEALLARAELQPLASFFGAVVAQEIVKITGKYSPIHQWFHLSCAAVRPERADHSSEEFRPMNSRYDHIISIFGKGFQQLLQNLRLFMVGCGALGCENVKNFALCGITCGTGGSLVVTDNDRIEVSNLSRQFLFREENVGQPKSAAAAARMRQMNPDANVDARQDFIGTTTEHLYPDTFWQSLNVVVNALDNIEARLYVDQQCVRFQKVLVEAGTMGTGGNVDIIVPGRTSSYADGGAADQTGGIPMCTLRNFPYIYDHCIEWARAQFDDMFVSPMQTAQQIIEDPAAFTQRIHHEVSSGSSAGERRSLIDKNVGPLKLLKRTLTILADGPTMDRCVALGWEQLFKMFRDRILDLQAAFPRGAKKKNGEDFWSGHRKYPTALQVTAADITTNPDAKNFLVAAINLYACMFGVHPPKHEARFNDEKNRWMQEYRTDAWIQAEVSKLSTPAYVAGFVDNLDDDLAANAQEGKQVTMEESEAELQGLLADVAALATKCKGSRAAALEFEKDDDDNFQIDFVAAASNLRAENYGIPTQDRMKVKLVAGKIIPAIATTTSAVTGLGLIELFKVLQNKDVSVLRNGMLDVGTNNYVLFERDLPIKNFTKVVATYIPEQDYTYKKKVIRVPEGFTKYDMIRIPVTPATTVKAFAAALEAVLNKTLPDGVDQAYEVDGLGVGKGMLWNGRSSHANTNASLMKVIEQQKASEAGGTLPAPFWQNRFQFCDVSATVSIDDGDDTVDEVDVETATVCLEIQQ
The assay can be described thus: Leishmania donovani Ubiquitin Activating Enzyme (LdE1). In kind it is functional. The following applies: 30 µM.

Assay [3] concerns the target AMP-activated protein kinase, AMPK (Homo sapiens) (UniProt P54646+O43741+P54619+Q9UGJ0+Q9Y478+Q13131+Q9UGI9). The assay can be described thus: AMP-dependent Kinase enzyme assay. An in vitro enzyme assay that detects ADP turnover that is directly proportional to AMPK activity. This uses naive AMPK that is activated during the assay with MK-8722. In kind it is functional. The following applies: 30 µM.

Assay [4] addresses Sialic acid-binding Ig-like lectin 9 (Homo sapiens) (UniProt Q9Y336). The assay can be described thus: Hs-Siglec9 ALPHAscreen SOP 20170721. The following applies: 10 µM. A general note: Alpha assays give light when donor and acceptor beads are brought close together.
Assay [5] has as its system Trypanosoma cruzi. The assay can be described thus: Trypanosoma cruzi phosphomannomutase and mannose-1-phosphate guanylyltransferase assay. Type of assay: functional. The following applies: 10 µM.
The target in assay [6] is T2, Arginase-2, mitochondrial (Homo sapiens) (UniProt P78540).
T2 sequence (whole entry): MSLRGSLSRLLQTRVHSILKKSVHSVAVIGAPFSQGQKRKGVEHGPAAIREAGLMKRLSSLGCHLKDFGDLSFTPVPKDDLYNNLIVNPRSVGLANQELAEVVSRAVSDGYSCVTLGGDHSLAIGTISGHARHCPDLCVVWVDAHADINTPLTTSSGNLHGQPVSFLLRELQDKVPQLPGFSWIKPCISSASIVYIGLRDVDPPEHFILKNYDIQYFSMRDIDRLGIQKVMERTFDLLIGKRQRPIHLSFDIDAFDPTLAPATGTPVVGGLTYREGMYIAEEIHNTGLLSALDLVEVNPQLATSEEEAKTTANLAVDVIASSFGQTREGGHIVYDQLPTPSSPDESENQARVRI
Description: in vitro enzyme assay to detect the production of urea directly proportional to the activity of Arginase II. Also: in the data most compounds retested in dose-response had high values. The following applies: 33.3 µM. Type of assay: functional.

Assay [7] deals with T3, Proteasome subunit beta (Trypanosoma cruzi) (UniProt O96673).
T3 sequence (whole entry): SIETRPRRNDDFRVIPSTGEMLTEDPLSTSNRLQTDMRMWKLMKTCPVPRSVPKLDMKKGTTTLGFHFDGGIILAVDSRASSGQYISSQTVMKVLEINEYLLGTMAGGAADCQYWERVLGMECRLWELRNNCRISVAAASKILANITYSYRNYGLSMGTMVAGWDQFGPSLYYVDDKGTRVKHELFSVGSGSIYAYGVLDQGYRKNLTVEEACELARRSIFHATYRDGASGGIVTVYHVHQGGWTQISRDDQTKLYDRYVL
The assay can be described thus: Trypanosoma cruzi proteasome chymotrypsin-like activity (TcProtChymo) assay. Also: in the data most compounds retested in dose-response had high values. In kind it is functional. The following applies: 9.37 µM.

For assay [8], the species on record is Homo sapiens. Description: To identify inhibition of the IFN signalling (Jak-Stat) pathway via expression of an eGFP reporter gene under the control of an IFN-stimulated response element (ISRE) containing MxA promoter. In kind it is functional. The following applies: 30 µM.
Assay [9] concerns the target T4, Tyrosyl-tRNA synthetase, putative (Trypanosoma cruzi (strain CL Brener)) (UniProt Q4DSP6).
T4 sequence (whole entry): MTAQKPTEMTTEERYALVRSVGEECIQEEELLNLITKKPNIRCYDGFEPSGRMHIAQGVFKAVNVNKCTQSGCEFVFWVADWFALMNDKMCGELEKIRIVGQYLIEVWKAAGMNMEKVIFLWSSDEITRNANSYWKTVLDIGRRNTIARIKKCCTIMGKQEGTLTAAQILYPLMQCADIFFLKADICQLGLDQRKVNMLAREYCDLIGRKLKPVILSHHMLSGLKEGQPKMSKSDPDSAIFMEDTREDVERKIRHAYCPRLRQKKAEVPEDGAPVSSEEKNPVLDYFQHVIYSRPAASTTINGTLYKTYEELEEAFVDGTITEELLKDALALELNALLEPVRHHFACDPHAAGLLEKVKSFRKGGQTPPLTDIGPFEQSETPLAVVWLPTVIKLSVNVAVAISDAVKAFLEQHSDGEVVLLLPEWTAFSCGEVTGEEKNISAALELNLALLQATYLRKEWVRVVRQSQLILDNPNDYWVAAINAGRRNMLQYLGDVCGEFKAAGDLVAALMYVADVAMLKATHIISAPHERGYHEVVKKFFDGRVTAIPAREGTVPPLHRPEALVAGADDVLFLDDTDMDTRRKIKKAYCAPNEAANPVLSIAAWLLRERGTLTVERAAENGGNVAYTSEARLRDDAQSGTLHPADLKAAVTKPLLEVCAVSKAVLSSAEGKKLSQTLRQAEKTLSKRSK
The assay can be described thus: Trypanosoma cruzi tyrosyl tRNA synthetase (TcYRS) _High Tyrosine SOP. Also: in the data most compounds retested in dose-response had high values. Type of assay: functional. The following applies: 30 µM.

The target of assay [10] is T4, Tyrosyl-tRNA synthetase, putative (Trypanosoma cruzi (strain CL Brener)). Description: Trypanosoma cruzi tyrosyl tRNA synthetase (TcYRS) SOP. In kind it is functional. The following applies: 30 µM.
Assay [11] concerns the target Chromo domain-containing protein 1 (Saccharomyces cerevisiae (strain ATCC 204508 / S288c) (Baker's yeast)) (UniProt P32657). The assay can be described thus: ScCHD-1 Enzyme Inhibition Assay. Also: in the data most compounds retested in dose-response had high values. The following applies: 30 µM. In kind it is functional.

For some of these results: Potency and affinity values are given separately.

Sialic acid-binding Ig-like lectin 9 (Homo sapiens), sequence (Q9Y336 whole entry): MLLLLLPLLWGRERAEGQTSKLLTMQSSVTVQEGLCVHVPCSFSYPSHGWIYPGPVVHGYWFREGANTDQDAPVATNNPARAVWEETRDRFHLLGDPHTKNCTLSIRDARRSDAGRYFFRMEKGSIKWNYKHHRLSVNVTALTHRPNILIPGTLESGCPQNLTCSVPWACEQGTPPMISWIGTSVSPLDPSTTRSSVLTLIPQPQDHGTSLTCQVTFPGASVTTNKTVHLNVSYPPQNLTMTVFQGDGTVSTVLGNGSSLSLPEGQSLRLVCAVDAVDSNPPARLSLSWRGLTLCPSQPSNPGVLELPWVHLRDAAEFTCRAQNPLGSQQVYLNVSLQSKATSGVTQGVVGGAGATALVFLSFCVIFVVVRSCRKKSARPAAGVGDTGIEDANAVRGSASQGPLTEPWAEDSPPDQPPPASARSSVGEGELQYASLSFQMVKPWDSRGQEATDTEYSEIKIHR
Protein translocase subunit SecA (Escherichia coli (strain K12)), sequence (P10408 whole entry): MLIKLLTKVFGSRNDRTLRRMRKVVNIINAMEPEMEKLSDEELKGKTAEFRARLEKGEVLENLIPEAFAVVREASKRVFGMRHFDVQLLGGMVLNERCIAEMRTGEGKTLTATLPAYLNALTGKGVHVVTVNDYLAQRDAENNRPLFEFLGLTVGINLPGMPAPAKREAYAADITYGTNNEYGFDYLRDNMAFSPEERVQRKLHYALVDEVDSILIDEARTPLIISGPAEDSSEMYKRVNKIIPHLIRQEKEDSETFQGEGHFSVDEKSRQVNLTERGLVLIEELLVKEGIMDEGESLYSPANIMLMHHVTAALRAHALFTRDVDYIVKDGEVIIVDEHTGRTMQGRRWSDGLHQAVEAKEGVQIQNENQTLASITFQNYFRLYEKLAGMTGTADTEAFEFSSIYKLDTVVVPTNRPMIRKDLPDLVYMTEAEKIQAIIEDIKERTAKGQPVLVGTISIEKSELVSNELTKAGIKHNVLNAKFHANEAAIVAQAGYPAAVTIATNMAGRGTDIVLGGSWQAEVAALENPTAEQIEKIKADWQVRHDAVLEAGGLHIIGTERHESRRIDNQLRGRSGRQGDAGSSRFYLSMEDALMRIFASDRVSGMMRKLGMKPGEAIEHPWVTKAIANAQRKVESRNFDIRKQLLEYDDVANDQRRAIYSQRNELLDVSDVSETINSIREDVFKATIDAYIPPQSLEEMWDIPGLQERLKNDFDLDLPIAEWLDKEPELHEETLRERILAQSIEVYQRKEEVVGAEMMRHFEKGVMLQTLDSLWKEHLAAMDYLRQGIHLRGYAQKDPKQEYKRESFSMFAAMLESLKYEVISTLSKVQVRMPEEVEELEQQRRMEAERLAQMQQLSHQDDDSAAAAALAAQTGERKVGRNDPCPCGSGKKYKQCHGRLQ
Chromo domain-containing protein 1 (Saccharomyces cerevisiae (strain ATCC 204508 / S288c) (Baker's yeast)), sequence (P32657 whole entry, the tested form may be a part): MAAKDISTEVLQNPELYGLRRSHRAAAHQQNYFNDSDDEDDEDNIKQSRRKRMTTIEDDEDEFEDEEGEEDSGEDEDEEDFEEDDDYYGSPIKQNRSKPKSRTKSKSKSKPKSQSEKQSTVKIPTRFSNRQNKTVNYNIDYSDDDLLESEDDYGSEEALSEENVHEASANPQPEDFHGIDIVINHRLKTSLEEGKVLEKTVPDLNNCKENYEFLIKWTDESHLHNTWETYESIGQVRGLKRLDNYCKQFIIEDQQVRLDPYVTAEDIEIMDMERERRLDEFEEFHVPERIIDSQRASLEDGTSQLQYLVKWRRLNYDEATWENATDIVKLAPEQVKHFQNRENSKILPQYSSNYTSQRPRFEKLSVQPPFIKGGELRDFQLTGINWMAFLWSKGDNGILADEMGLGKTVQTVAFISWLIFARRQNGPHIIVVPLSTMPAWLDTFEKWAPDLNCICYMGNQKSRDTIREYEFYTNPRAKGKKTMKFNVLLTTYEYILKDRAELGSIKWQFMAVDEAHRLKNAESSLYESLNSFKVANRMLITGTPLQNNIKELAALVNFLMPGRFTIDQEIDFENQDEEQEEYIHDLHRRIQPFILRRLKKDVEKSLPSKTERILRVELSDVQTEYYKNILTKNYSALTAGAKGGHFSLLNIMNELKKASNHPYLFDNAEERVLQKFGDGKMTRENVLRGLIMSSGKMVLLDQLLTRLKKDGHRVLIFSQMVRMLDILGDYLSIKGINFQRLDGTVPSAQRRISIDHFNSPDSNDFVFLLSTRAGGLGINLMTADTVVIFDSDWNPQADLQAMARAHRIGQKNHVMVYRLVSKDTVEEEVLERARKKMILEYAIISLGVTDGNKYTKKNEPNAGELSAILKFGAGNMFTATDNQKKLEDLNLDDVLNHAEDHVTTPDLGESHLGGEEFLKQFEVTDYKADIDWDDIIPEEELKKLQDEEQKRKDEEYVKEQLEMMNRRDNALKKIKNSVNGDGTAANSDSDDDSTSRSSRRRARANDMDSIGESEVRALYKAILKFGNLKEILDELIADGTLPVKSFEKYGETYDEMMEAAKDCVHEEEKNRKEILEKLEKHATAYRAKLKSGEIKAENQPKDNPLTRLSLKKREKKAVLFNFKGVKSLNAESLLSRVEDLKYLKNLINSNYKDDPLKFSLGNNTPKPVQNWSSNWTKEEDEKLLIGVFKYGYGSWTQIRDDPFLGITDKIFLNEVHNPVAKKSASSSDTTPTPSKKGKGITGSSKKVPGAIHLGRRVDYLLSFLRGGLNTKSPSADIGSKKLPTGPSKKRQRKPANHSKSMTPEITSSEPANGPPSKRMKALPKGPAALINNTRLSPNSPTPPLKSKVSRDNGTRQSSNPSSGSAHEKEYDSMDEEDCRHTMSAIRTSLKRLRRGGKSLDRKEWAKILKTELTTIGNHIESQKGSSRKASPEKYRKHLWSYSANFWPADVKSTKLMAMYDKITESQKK

Take `COCCNS(=O)(=O)c1cccc2c1CN(C(=O)c1ccccc1)CC2`: the Percent Effect in [1] was -6.17%; in assay [2], -4.17%; in assay [3], 4.56%; in assay [4] it was 0.0622%; in [5], -1.65%; in assay [6], -2.21%. In addition, the Percent Effect is 4.39% in [7]; 34.9% in [8]; -4.21% in [9]; -10.3% in [10]; 4.48% in assay [11].

Consider `COCCN1CCc2cc(C(=O)N(C)C)c(NC(C)C)nc2CC1`, for which the Percent Effect is -0.676% in assay [1]; 8.11% in assay [2]; -3.33% in assay [3]; -5.3% in assay [4]; -2.25% in assay [5]; 0.248% in [6]. The Percent Effect in assay [7] was 0.429%; in [8], -3.78%; in assay [9], -10.8%; in assay [10], 3.7%; in assay [11], -3.16%.

With `CC(=O)N1CCC(C(=O)N(C)[C@@H]2CCC[C@@H](N3CCCC3)[C@@H]2O)CC1`, the Percent Effect is -6.98% in assay [1]; 20.3% in [2]; -7.25% in assay [3]; -2.3% in assay [4]; 6.13% in assay [5]; -2.09% in [6]. Also, the Percent Effect was 13.4% in [7]; 13.2% in assay [8]; 5.38% in [9]; 22.1% in [10]; -22.6% in assay [11].

On to `CC(C)Nc1ncc(CN2C[C@@H](CN3CCC(O)CC3)[C@@H](CO)C2)cn1`, for which the Percent Effect in assay [1] was -5.5%; in [2], 2.67%; in [3] it was -4.76%; in assay [4] it was 7.2%; in assay [5], 2.43%; in assay [6], -0.521%. In addition, the Percent Effect in assay [7] is 12.2%; in assay [8], 8.53%; in assay [9], 4.92%; in assay [10] it was 11.1%; in assay [11] it was -8.5%.

As to `Cc1nc(CN2CCOC(c3nc(C(C)C)n[nH]3)C2)oc1C` (stereo not drawn), the Percent Effect is -1.29% in assay [1]; 5.06% in [2]; 3.22% in [3]; 7.38% in assay [4]; 2.74% in assay [5]; 2.66% in assay [6]. Moreover, the Percent Effect is 1.72% in assay [7]; -4.74% in assay [8]; 3.45% in assay [9]; 8.86% in [10]; -3.77% in assay [11].

As for `COCCCC1(CO)CCCN(CCS(C)(=O)=O)C1` (stereo not drawn), the Percent Effect in [1] is -1.54%; in assay [2] it was 0%; in assay [3] it was 3.61%; in assay [4], -1.71%; in assay [5], 0%; in [6], 1.36%. Further, the Percent Effect is 2.13% in [7]; -0.331% in assay [8]; 2.15% in assay [9]; 5% in assay [10]; 2.4% in [11].

Consider `CS(=O)(=O)N1CCCC12CCCN(S(=O)(=O)c1cc(F)cc(F)c1)C2` (stereo not drawn), for which the Percent Effect in [1] is -5.6%; in assay [2], -8.11%; in assay [3] it was 3.16%; in assay [4], -10%; in assay [5] it was -3.23%; in assay [6], -2.23%. The Percent Effect was 10% in assay [7]; 14.4% in assay [8]; 0% in assay [9]; -1.24% in assay [10]; -0.985% in assay [11].

With `O=C(NCC(=O)N1CCCCC1)c1ccc(Cl)cc1I`, the Percent Effect in [1] was -0.681%; in [2] it was 5.41%; in assay [3], -6.27%; in assay [4], 3.75%; in [5], 8.49%; in assay [6], 0%. Moreover, the Percent Effect in [7] was 10.5%; in assay [8], 13.7%; in [9], 2.65%; in assay [10], 12.2%; in assay [11], -1.27%.

The record behind these values is ChEMBL document CHEMBL3988442, “University of Dundee, Small-Polar-MMV Screening Library” (2021).
